aGal spleen mod = qHTS Assay for Inhibitors and Activators of Human alpha-Galactosidase From Spleen Homogenate. Alpha-galactosidase A (Homo sapiens), P06280. human spleen homogenate, 4MU-alpha-Gal fluorescence, 40 min. Potency, µM (doses to about 80 µM), for the others: at the top dose activity change, negative = inhibition, most hits filed as inhibitors. actives 0.008% (n = 240,000). AID 2107, 2009;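 note: potency is the fitted concentration of half-maximal effect; 0% = enzyme with vehicle and -100% = no enzyme basal signal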
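Spleen homogenate 1 ug + cpd (titration) + 4-MU-alpha-D-galactopyranoside 1 mM; 37C 40 min; 50 mM citrate/phosphate pH 5.0, 0.01% Tween-20; stop pH 10; fluorescence 365/440; AC50 via Hill.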
PNC assembly inh = High Content Assay for Compounds that inhibit the Assembly of the Perinucleolar Compartment | PC3M PTB-GFP, PNC prevalence imaging, 16 h; hits give low values | activity change (PNC), negative = inhibition, % at 10 µM | actives 3.1% (n = 140,000);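 active = readout at or below -70, meaning at least 70% loss of cells showing the perinucleolar compartment, a nuclear body marking cancer cells; inconclusive = readout between -30 and a set limit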;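 note: plate controls were DMSO wells for no effect and camptothecin positive control wells for full effect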
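PC3M cells stably expressing PTB-GFP, 750–1000 cells/well, treated 16 h at 37 °C with compound (23 nl of library stock), in duplicate. After paraformaldehyde fixation and Hoechst stain, imaged at 20x; PNC prevalence scored by image analysis.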
12-hLO inh = qHTS Assay for Inhibitors of 12-hLO (12-human lipoxygenase); Polyunsaturated fatty acid lipoxygenase ALOX12 (Homo sapiens), P18054; purified 12-hLO, xylenol orange hydroperoxide absorbance; Potency, µM (top dose mostly 57.1 µM), inactives show at the top dose activity change, negative = inhibition, most hits filed as inhibitors; actives 0.12% (n = 150,000); note: potency is the fitted concentration of half-maximal effect; nearly all actives have a fitted effect of over 55% in size
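Lipoxygenase turnover measured by absorbance at 573 and 405 nm after Fe-XO development. Human 12hLO 150 nM, arachidonate 40 uM, pH 7.0 Hepes buffer with detergent; 15 min compound preincubation, 30 min reaction.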
HPGD inh = qHTS Assay for Inhibitors of HPGD (15-Hydroxyprostaglandin Dehydrogenase); 15-hydroxyprostaglandin dehydrogenase [NAD(+)] (Homo sapiens), P15428; purified HPGD, NADH fluorescence kinetic, PGE2 substrate; Potency, µM, inactives show at the top dose activity change, negative = inhibition, usual class: inhibitors; actives 4.3% (n = 150,000); active = well fitted inhibition curve with a large enough effect, not every such curve was filed as active; inconclusive = small, poorly fitted or top-dose-only effect, or another doubt; inactive = no such curve, though single readings can be large or run the other way; note: potency is the fitted concentration of half-maximal effect
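NADH formation kinetics: reaction with 30 uM PGE2 and 1 mM NAD+ (final), 20 nM enzyme, Tris-HCl pH 8 with Tween 20, after 15 min compound preincubation at room temperature. Fluorescence change, last versus first of five reads.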
GLA inh pH 4.5 = qHTS Assay for Inhibitors of Human alpha-Galactosidase at pH 4.5; Alpha-galactosidase A (Homo sapiens), P06280; purified enzyme, 4-MU-alpha-Gal fluorescence, pH 4.5; activity change, negative = inhibition, % at 105 µM; 230,000 tested, under 10 active; AID 1467, 2008;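 note: 0% = full activity with enzyme and -100% = basal without enzyme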
ALDH1A1 block = qHTS Assay for Inhibitors of Aldehyde Dehydrogenase 1 (ALDH1A1); actives 7.3% (n = 220,000); Potency, µM (top dose mostly 75.3 µM), without a hit: at the top dose activity, negative = inhibition, hits mostly inhibitors; Purified ALDH1A1, NADH fluorescence, propionaldehyde substrate; Aldehyde dehydrogenase 1A1 (Homo sapiens), P00352; active = well fitted inhibition curve with a large enough effect, not every such curve was filed as active; inconclusive = small, poorly fitted or top-dose-only effect, or another doubt; inactive = no such curve, though single readings can be large or run the other way;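 note: potency is the fitted concentration of half-maximal effect; plate controls were no enzyme wells and a reference inhibitor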
Target sequence (P00352 whole entry, looked up): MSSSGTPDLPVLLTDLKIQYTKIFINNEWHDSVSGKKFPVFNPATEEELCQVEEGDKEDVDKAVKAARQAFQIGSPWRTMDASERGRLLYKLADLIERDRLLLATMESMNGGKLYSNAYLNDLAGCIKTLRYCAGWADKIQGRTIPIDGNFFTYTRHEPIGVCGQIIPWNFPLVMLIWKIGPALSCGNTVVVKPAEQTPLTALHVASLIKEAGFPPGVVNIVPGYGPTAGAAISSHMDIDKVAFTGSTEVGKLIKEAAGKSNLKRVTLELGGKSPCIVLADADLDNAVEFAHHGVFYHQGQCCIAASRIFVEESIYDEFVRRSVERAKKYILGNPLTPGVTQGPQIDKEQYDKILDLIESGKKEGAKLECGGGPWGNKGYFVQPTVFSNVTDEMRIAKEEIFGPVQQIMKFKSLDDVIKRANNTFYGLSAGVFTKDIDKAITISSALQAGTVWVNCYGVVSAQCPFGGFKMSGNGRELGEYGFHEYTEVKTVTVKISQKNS
* hit, by the source's call; ? = inconclusive; / = no result given; [ ] = another dose, or the depositor's remark. An excerpt weighted towards active compounds, which were near 10% of everything screened. Unless noted, calls come from the whole dose curve; as a rule, active = well fitted curve in the direction sought with a large enough effect; inconclusive = small, poorly fitted or top-dose-only effect, or another doubt; inactive = no such curve, though single readings can be large; an effect the other way counts as inactive or inconclusive. Unless noted, % is set by controls: 0 for no effect and ±100 for the full control effect.

SMILES	aGal spleen mod	PNC assembly inh	12-hLO inh	HPGD inh	GLA inh pH 4.5	ALDH1A1 block
COc1ccc2c(c1)[C@]1(C)CCC(=O)C[C@H]1CC2	3%	/	7%	-12%	3	2.8µM*
CCCCOC(=O)Cn1c(=O)c2c(nc3n2CCCCN3c2ccc(C)cc2)n(C)c1=O	-1%	-127*	-17%	-15%	-7	?
Cc1ccccc1Br	8%	/	-3%	-3%	/	?
COc1ccc(-c2nc3cnc(N4CCN(C)CC4)nc3n(C)c2=O)cc1	9%	/	/	/	/	?
C/C(N[C@@H]1CSCC1O)=C1/C(=O)CC2[C@@H]1C2(C)C (some centres not stated)	0%	/	/	-3%	0	8.9µM*
CS(=O)(=O)CC(=O)Nc1ccc2nc3n(c(=O)c2c1)CCCCC3	5%	/	/	/	-1	/
COc1ccc(C2=Nn3c(nnc3-c3cc(OC)ccc3OC)SC2)c(OC)c1	4%	/	/	/	/	/
N#CC1=C(N)Oc2cc(N)ccc2C1c1cccnc1 (configuration not stated)	5%	-9	-2%	-6%	-5	2%
CCOC(=O)c1sc(=S)n(C)c1NC(=O)c1ccccc1	-3%	?	-2%	8.9µM*	2	3.5µM*
CC1(C)OC(=O)C(=NNc2ccccc2)C(=O)O1	-18%	-8	-4%	-23%	-9	16µM*
CCOC(=O)/C(=N/Nc1ccccc1)Sc1nnc(CCc2ccccc2)n1-c1ccccc1	5%	-134*	-16%	-22%	2	0%
Nc1ccccc1Sc1nc2ccccc2[nH]1	8%	/	/	/	-2	13µM*
CCc1ccc(NC(=O)c2cc(C)on2)cc1	-10%	-22	-2%	-7%	-5	1%
CCCC[C@@H]1CCCO[C@@](C(=O)NCCN2CCOCC2)(C(F)(F)F)C1	19%	/	/	/	/	/
CCOC(=O)c1c(NC(=O)CC(C)C)sc(C(C)=O)c1C	3%	-100*	-1%	-15%	-5	?
Cc1ccc2cc(CN(Cc3nnnn3Cc3ccco3)CC3CCCO3)c(=O)[nH]c2c1C (configuration not stated)	-1%	?	-12%	-25%	-1	1.8µM*
Cc1ccccc1-c1cncnc1NCc1cccnc1	1%	/	/	/	/	17%
CN1CCN(c2cc(-c3ccoc3)ncn2)CC1	6%	/	/	/	/	?
CN(C)/N=C/C=C1\CCC/C(=C/c2cccs2)C1=O	-1%	/	/	/	-5	25µM*
CC(=O)Nc1ccc(NC(=O)C2CCC(CNS(=O)(=O)c3cccc4nsnc34)CC2)cc1 (configuration not stated)	-4%	/	/	/	6	?
O=c1cc(/N=C/c2coc3c(ccc4ccccc43)c2=O)[nH]c(=S)[nH]1	-4%	39	-3%	2.2µM*	-12	?
Cc1cccc(NC(=O)CCC(=O)OCC(=O)c2ccc(Oc3ccc([N+](=O)[O-])cc3)cc2)c1	5%	9	1%	-21%	-2	7.1µM*
C[N+](C)(CCCOc1ccccc1)c1ccccc1	1%[29.1 µM]	/	0%[25.6 µM]	0%	7	-8%[20.9 µM]
CCCCOc1ccc(C(=O)NC)cc1	6%	2	-3%	-3%	8	0%
O=C(Oc1ccccc1)N1CCC2(CC1)CCN(c1ccccn1)CC2	0%	/	-14%	-15%	/	?
SMILES	aGal spleen mod	PNC assembly inh	12-hLO inh	HPGD inh	GLA inh pH 4.5	ALDH1A1 block
COc1ccc(C2C(C#N)=C(N)Oc3c2sc2nc(C)cc(C)c32)cc1 (configuration not stated)	-3%	14	-4%	-6%	7	-1%
CC(C)(CNC(=O)/C=C/c1ccc(F)cc1)CNC(=O)/C=C/c1ccc(F)cc1	-3%	-17	-5%	-8%	0	-5%
C#CCN1C(=O)C(O)(CC(=O)/C=C/C=C/c2ccccc2)c2ccccc21 (configuration not stated)	-8%	/	/	/	-4	6.3µM*
CCOCCCNC(=O)CN1C(=O)CSc2ccccc21	-13%	28	-1%	-10%	0	11%
O=C(c1cc(-c2cccc(O)c2)on1)N1CCCCC1	0%	?	-1%	4.5µM*	2	?
CC(/C=C/c1ccc(N(C)C)cc1)=N/N=C1/NC(=O)CC(C(=O)Nc2ccc(Cl)cc2)S1 (configuration not stated)	-12%	13	-9%	-23%	-22	25µM*
COc1ccc(C2=NO[C@@H]3C(=O)N(c4ccc(C)cc4C)C(=O)[C@H]23)cc1OC	0%	12	-7%	-13%	2	22µM*
c1ccc(CN(CCN(Cc2ccccn2)Cc2ccccn2)Cc2ccccn2)nc1	0%	/	/	/	/	-14%
CCOC(=O)c1c(NC(=O)Cn2cnc([N+](=O)[O-])n2)sc2c1CCCC2	8%	30	-3%	-17%	-15	?
c1ccc2c(c1)[nH]c1nc(SCCN3CCOCC3)nnc12	-4%	-26	17%	32µM*	-2	?
Cc1cc(C)nc(Sc2nc(C)nc3c2oc2ccccc23)n1	-14%	128	1%	32µM*	18	?
O=C(OCC(=O)N1CCN(c2ccccc2)CC1)c1ccc2ccccc2n1	9%	3	-1%	-7%	5	8.9µM*
COC(=O)c1cn(NC(=O)c2cc(OC)cc(OC)c2)c(=O)c2ccccc12	4%	1	-1%	-6%	2	9%
CC(=O)Nc1ccn(C2OC(C(COC(C)=O)NC(=O)C(COCc3ccccc3)NC(=O)OC(C)(C)C)C(OC(C)=O)C2OC(C)=O)c(=O)n1 (configuration not stated)	6%	/	/	/	/	/
CC(=O)NCCNc1nc(-c2ccccc2C)nc2ccccc12	14%	/	/	/	/	?
CN(C)S(=O)(=O)Oc1cccc(C(=O)Nc2ccc(Cl)cc2)c1	-3%	19	-19%	-17%	-10	16µM*
Cc1ccc(-c2csc(=S)[nH]2)cc1	-2%	/	/	/	-1	14µM*
[O-]/C(=C(\C(=S)Nc1ccc(Cl)cc1)[n+]1ccccc1)c1ccc(OC(F)F)cc1	-12%	/	/	/	-26	?
COc1ccc(CCN(C)CC(=O)Nc2cc(C)nc3ccccc23)cc1OC	-5%	/	/	/	7	/
CCOc1ccc(C2C([N+](=O)[O-])=C(C)N(C)C(=O)N2C)cc1OC (configuration not stated)	3%	/	/	/	-13	7%

Screening results: PubChem, National Center for Advancing Translational Sciences (NCATS)
